# Data taken from PubChem BioAssay (NCATS).
# Results filed as inconclusive are left out. Activity calls are given as the source filed them. Unless noted, calls follow the shape of the full dose curve.
# What was measured:
# [1] = molecular target: Glucocorticoid receptor (Homo sapiens) (UniProt P04150); experiment: qHTS assay for small molecule agonists of glucocorticoid receptor signaling (AID 588532; active = well fitted curve in the direction sought with a large enough effect in the signal ratio, with a control signal flat; the % refers to the signal ratio;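 also: 100% = dexamethasone at 0.1 µM and 0% = DMSO only wells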); conditions: HeLa MMTV-bla, beta-lactamase ratio, agonist, 18 h; stronger effect = higher value; percent of dexamethasone control, DMSO zero
# Outline: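 Titration series, up to 92 uM, applied to GRE-bla HeLa cells for 18 h at 37 C. Detection by CCF4 FRET substrate after 2 h at RT.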
# [2] = molecular target: Glucocorticoid receptor (Homo sapiens) (UniProt P04150); experiment: qHTS assay for small molecule antagonists of glucocorticoid receptor signaling (AID 588533; active = well fitted inhibition curve with a large enough effect in the signal ratio, with a control signal flat, not every such curve was filed as active; the % refers to the signal ratio;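 also: cells stimulated with 2 nM dexamethasone as agonist; % is scaled to controls: 0 for no effect and ±100 for the full control effect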); conditions: HeLa MMTV-bla, GRE beta-lactamase ratio, antagonist mode, 18 h; series mostly up to 76.8 µM
# Outline: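 Antagonist-mode qHTS: compound titrations added to GRE-bla HeLa cells, then dexamethasone 2 nM final; 18 h, 37 C. CCF4 FRET fluorescence normalized to dexamethasone and DMSO; IC50 from Hill fit.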
# [3] = qHTS assay for small molecule antagonists of peroxisome proliferator-activated receptor delta signaling (AID 588535; active = well fitted inhibition curve with a large enough effect in the signal ratio, with a control signal flat, not every such curve was filed as active; the % refers to the signal ratio;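 as to max response: cells co-treated with a PPAR-delta agonist as stimulator during compound exposure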); conditions: HEK293T PPARd-UAS-bla, beta-lactamase FRET ratio, 18 h; 460 nm channel
# Outline: (§1)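 Inhibition of PPAR-delta response element-driven beta-lactamase expression is measured in HEK293T cells exposed to a compound titration series for 18 hrs at 37 C. Half-maximal inhibition comes from Hill equation fitting.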
# [4] = molecular target: Peroxisome proliferator-activated receptor delta (Homo sapiens) (UniProt Q03181); experiment: as above; conditions: HEK293T PPARd-UAS-bla, beta-lactamase FRET ratio, 18 h; series mostly up to 76.7 µM
# Outline: as §1
# [5] = molecular target: Peroxisome proliferator-activated receptor gamma (Homo sapiens) (UniProt P37231); experiment: qHTS assay for small molecule antagonists of peroxisome proliferator-activated receptor gamma signaling (AID 588537; active = well fitted inhibition curve with a large enough effect in the signal ratio, with a control signal flat, not every such curve was filed as active; the % refers to the signal ratio;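 also: reporter cells co-stimulated with 50 nM rosiglitazone agonist during compound treatment; % of control where 0% means no effect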); conditions: HEK293 PPARg-UAS-bla, beta-lactamase ratio, antagonist mode; series mostly up to 76.8 µM
# Outline: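 Compounds are tested as concentration series for inhibition of rosiglitazone-driven (50 nM) reporter expression in GeneBLAzer PPAR-gamma-UAS-bla HEK293 cells. After 16 h at 37 C, CCF4 substrate is added for 2 h at room temperature and blue/green fluorescence is measured.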
# [6] = molecular target: Vitamin D3 receptor (Homo sapiens) (UniProt P11473); experiment: qHTS assay for small molecule antagonists of vitamin D receptor signaling (AID 588541); conditions: HEK293T VDR-UAS-bla, beta-lactamase ratio, antagonist mode; series mostly up to 76.7 µM;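 also: receptor activated by calcitriol during compound treatment; % is scaled to controls: 0 for no effect and ±100 for the full control effect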
# Outline: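 VDR-UAS-bla HEK293T cells (2000/well, 2% charcoal-stripped FBS) were treated with titrated compounds plus 1-alpha,25-dihydroxyvitamin D3 (50 nM or 3 nM final) for 16 h at 37 C. CCF4 beta-lactamase fluorescence was read; Hill fits gave IC50.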
# [7] = molecular target: Vitamin D3 receptor (Homo sapiens) (UniProt P11473); experiment: qHTS assay for small molecule agonists of vitamin D receptor signaling (AID 588543); conditions: HEK293T VDR-UAS-bla, beta-lactamase ratio, 16 h; series mostly up to 76.8 µM;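 also: 0% = DMSO basal and 100% = reference agonist control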
# Outline: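 Agonist-mode beta-lactamase reporter: HEK293T VDR-UAS-bla cells in charcoal-stripped 2% FBS, compound series 16 h 37 C, CCF4 2 h RT. EC50 from Hill fit, scaled against DMSO and 50 nM calcitriol control.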
# [8] = molecular target: Thyroid hormone receptor beta (Homo sapiens) (UniProt P10828); experiment: qHTS assay for small molecule agonists of thyroid hormone receptor beta signaling (AID 588545); conditions: TR-UAS-bla GripTite HEK 293, beta-lactamase ratio, agonist mode, 18 h, percent of T3 response, DMSO as zero; series mostly up to 76.7 µM;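 also: 0% = DMSO only and 100% = 10 nM T3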
# Outline: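 Stimulation of a TR-driven beta-lactamase reporter was quantified in GripTite HEK 293 cells. Compound series ran for 18 hrs; curves were normalized to T3 and DMSO controls and fitted to yield EC50.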
# [9] = qHTS assay for small molecule antagonists of retinoid X receptor alpha signaling (AID 588546; active = well fitted inhibition curve with a large enough effect in the signal ratio, with a control signal flat, not every such curve was filed as active; the % refers to the signal ratio;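 also: cells stimulated with 9-cis-retinoic acid as agonist; % is scaled to controls: 0 for no effect and ±100 for the full control effect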); conditions: HEK293T RXRa-UAS-bla, beta-lactamase ratio, antagonist mode; measured here: W530 green channel, cytotoxicity proxy
# Outline: (§2)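 Beta-lactamase reporter inhibition, read as CCF4 fluorescence ratio (ex 405, em 460/530 nm) after 2 h at RT. HEK293T UAS-bla cells, 2500/well, were stimulated with 9-cis-RA at 500 or 100 nM final alongside test compound for 18 h at 37 C.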
# [10] = molecular target: Retinoic acid receptor RXR-alpha (Homo sapiens) (UniProt P19793); experiment: as above; conditions: HEK293T RXRa-UAS-bla, beta-lactamase ratio, antagonist mode
# Outline: as §2
# Sequence of Vitamin D3 receptor (Homo sapiens) (P11473 whole entry, looked up): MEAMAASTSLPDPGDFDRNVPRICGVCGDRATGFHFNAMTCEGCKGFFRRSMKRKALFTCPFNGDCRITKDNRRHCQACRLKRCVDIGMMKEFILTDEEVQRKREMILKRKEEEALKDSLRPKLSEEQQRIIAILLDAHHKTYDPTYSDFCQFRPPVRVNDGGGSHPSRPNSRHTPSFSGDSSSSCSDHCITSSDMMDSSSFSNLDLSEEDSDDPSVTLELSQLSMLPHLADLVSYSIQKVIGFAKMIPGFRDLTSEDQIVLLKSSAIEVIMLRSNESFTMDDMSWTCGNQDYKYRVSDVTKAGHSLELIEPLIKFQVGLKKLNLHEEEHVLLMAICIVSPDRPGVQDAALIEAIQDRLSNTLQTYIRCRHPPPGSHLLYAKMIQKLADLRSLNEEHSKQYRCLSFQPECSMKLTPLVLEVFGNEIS
# Sequence of Glucocorticoid receptor (Homo sapiens) (P04150 whole entry, looked up): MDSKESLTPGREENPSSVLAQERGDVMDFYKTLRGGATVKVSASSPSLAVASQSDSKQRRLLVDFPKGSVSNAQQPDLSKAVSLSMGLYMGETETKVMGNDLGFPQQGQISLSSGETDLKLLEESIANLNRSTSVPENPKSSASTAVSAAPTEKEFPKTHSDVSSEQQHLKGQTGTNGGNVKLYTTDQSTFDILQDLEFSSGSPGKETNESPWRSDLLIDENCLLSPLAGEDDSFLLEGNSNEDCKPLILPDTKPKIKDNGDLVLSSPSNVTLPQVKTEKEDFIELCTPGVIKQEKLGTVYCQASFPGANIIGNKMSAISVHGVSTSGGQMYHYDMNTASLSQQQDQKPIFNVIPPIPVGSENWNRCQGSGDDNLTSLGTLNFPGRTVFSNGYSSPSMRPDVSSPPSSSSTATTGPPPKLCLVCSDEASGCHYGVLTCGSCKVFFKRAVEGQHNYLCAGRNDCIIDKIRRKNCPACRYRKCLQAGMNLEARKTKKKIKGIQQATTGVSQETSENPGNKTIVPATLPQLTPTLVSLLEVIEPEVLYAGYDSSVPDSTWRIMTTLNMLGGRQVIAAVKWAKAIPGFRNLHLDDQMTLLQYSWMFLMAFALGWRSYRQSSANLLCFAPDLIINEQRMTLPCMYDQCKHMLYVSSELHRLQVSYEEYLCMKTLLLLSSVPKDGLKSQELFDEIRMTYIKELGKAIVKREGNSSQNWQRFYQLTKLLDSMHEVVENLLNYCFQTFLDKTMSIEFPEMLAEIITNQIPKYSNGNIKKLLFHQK
# Sequence of Peroxisome proliferator-activated receptor gamma (Homo sapiens) (P37231 whole entry, looked up): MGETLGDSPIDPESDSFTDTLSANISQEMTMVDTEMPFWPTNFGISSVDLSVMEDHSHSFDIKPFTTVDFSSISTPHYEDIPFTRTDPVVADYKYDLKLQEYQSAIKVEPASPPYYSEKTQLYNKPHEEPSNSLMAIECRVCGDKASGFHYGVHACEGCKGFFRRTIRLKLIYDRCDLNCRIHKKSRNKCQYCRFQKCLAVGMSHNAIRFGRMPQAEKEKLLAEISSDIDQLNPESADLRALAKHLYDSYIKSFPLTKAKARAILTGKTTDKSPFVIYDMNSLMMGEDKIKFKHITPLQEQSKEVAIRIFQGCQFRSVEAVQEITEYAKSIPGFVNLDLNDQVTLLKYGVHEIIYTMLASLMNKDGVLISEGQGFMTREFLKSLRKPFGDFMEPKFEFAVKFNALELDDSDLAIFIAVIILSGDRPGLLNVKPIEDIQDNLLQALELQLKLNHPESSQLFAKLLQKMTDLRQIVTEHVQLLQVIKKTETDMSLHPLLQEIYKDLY
# Sequence of Retinoic acid receptor RXR-alpha (Homo sapiens) (P19793 whole entry, looked up): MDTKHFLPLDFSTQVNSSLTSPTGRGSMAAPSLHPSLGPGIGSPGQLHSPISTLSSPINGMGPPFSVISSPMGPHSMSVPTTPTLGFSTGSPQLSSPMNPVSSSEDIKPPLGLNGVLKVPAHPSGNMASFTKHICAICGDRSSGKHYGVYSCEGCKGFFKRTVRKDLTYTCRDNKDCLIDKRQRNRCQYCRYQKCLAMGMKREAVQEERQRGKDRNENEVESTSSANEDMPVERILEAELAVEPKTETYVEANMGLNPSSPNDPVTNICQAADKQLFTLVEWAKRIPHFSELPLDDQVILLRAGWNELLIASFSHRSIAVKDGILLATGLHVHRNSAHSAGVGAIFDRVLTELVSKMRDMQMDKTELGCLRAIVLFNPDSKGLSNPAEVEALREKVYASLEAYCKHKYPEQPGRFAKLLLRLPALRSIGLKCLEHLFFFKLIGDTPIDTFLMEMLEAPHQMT
# Sequence of Peroxisome proliferator-activated receptor delta (Homo sapiens) (Q03181 whole entry, looked up): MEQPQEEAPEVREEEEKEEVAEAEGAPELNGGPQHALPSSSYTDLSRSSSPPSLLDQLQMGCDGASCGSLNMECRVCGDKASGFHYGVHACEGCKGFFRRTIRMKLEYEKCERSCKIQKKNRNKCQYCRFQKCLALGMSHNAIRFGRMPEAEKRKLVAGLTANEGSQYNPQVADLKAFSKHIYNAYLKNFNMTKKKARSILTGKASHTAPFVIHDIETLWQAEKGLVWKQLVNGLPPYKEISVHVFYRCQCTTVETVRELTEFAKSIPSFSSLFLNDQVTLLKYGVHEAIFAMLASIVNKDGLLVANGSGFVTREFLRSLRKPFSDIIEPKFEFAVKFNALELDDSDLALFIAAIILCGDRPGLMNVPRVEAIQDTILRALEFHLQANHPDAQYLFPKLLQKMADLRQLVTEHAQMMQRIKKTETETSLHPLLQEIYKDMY
# Sequence of Thyroid hormone receptor beta (Homo sapiens) (P10828 whole entry, looked up): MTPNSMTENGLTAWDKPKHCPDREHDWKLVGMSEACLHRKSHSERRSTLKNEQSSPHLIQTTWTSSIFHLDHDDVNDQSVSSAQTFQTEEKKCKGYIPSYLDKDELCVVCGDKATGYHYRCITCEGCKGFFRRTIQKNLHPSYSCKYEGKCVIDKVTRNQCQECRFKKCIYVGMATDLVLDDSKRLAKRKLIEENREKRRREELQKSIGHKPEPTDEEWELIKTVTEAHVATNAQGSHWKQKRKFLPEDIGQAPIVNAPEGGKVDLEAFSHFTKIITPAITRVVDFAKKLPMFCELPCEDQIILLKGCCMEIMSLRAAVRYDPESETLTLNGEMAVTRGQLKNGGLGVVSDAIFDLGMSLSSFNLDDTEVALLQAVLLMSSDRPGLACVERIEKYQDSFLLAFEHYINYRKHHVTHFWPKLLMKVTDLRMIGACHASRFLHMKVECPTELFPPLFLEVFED
structure (smiles),measurement,setting,value
O=C(O)CCCc1c[nH]c2ccccc12,activation,[1],-4.22% (inactive)
same,outcome,[2],inactive
same,max response,[3],35.4%
same,outcome,[4],inactive
same,outcome,[5],inactive
same,outcome,[6],inactive
same,outcome,[7],inactive
same,outcome,[8],inactive
same,max response,[9],7.98%
same,max response,[10],6.54% (inactive)
